Screening data (PubChem)
The full list was thinned out, with hits kept by preference.
mcGAS MS inh: blocks mouse cGAS cGAMP production; Q8C6L5; 130,000 tested, 0.18% active; inhibition, % at 12.5 µM; recombinant mouse cGAS, cGAMP by RapidFire MS; AID 1259397;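 active = inhibition of cGAS enzyme activity at or above 60%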;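 also: enzyme stimulated by 45 bp dsDNA with ATP and GTP substrates; cGAMP share of summed cGAMP plus half ATP and half GTP signals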
Target sequence (Q8C6L5 whole entry, looked up): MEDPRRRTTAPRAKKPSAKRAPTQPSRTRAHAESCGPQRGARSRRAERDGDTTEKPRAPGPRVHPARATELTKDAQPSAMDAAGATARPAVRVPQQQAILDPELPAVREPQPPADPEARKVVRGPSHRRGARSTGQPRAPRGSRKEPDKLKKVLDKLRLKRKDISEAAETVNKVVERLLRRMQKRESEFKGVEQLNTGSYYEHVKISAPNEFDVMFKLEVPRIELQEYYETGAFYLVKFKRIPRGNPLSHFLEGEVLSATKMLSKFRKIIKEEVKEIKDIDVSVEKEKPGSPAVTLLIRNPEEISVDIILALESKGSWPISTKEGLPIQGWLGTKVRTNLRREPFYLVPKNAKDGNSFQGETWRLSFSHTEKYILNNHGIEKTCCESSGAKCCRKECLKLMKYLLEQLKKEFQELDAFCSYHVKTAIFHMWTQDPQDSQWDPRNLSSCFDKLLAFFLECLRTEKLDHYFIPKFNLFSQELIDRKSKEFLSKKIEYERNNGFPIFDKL
Active calls of the source: *; ! = a repeat was not active.

SMILES | mcGAS MS inh
Cc1ccc2n1CCn1cc(-c3ccccc3)cc1-2 | 77*
Cc1cc(=O)[nH]c(-n2nc(-c3cccs3)cc2NC(=O)c2ccc(Cl)cc2Cl)n1 | 6
CC(C(=O)Nc1ccccc1)N(C)Cc1ccc(Cl)cc1 (configuration not stated) | -7
COc1ccc(CCC(=O)N2CCN(Cc3nnc(C4CC4)o3)CC2)cc1 | 94*
CCN(CC)C(=O)[C@@H]1C[C@H](N)CN1C(=O)c1cccc2[nH]c(C)nc12 | -6
CS(=O)(=O)N1CCC(Oc2ccccc2C(=O)NCCOc2cccnc2)CC1 | 0
COc1ccc2c(c1)C1(NCCS1)C(=O)N2Cc1c(F)cccc1F (configuration not stated) | -4
CCOc1ccc2nc3cc(N)ccc3c(N)c2c1 | 92*!
Cc1cc2n(c1)CCn1c(C)ccc1-2 | -2
CC1C(=O)N(c2ccc(Cl)c(Cl)c2)CCN1Cc1ccccc1 (configuration not stated) | -8
Cc1cc(-n2cccn2)ccc1CN1CCn2nc(C(=O)N3CCCC3)cc2C1 | -8
O=C(NCCc1ccccc1)N1CCN(S(=O)(=O)c2ccc(F)cc2)CC1 | -9
N#Cc1c(N)n(-c2ccccc2O)c2nc3ccccc3nc12 | -6
O=C(c1ccco1)N1CCN(C(=O)c2ccc(Br)o2)CC1 | -5
CC(=O)CCCCCC(=O)NCC1COc2ccccc2O1 (configuration not stated) | -4
N#Cc1cc([N+](=O)[O-])c[nH]c1=O | 10
c1ccc(CCc2nc(-c3cnc(CN4CCCC4)s3)n[nH]2)cc1 | -4
O=C1NC(=S)SC1=Cc1cc(O)c(O)c(Cl)c1 | 97*
Cc1nnc(NC(=O)c2cccc(C(=O)O)c2)s1 | 2
CCCOC1CCCN(c2cc(CCN)nc(C)n2)C1 (configuration not stated) | 97*
N#Cc1ccccc1NC(=O)c1c(-c2ccccc2)c(-c2ccccc2)n[nH]c1=O | -3
Nc1c(C(=O)CSc2nnc(-c3ccc4c(c3)OCO4)o2)c(=O)[nH]c(=O)n1C1CC1 | -4
Cc1ccc(CN2CCN(Cc3cccnc3)CC2CCO)o1 (configuration not stated) | -4
CCOC(=O)c1[nH]nc2c1CC/C2=C\c1ccccc1 | 1
Cc1cccc(CN2CCN(C(=O)c3n[nH]c(=O)c4ccccc34)CC2)c1 | -7
SMILES | mcGAS MS inh
O=C(NCCc1ccccn1)c1ccc(-c2ccc3c(c2)OCCO3)s1 | -23
Cc1nnc2sc(-c3ccccc3NC(=S)NC(=O)c3cc4ccccc4o3)nn12 | 71*
Nc1nc2[nH]cc(CCc3ccc(C(=O)N[C@H](CCC(=O)O)C(=O)O)cc3)c2c(=O)[nH]1 | 5
C=CCNc1nc(N)c(C(=O)c2ccc(Cl)s2)s1 | 9
CCC1NC(=O)c2cc(S(N)(=O)=O)c(Cl)cc2N1 (configuration not stated) | 94*
O=C(O)CCCn1c(SCc2cc(=O)n3ccccc3n2)nc2ccsc2c1=O | -2
Cc1nc(CCNC(=O)N2CCOCC2C)cs1 (configuration not stated) | 0
O=c1c(=Cc2ccccc2I)sc2nc3ccccc3n12 | -3
Cc1cccnc1C1=NOC(C)C(=O)N1Cc1ccc(F)cc1 (configuration not stated) | 21
Cc1cc(NC(=O)Cn2nc(-c3cccc([N+](=O)[O-])c3)ccc2=O)no1 | -3
CC(C)CN1CC(=O)N(c2ccc(Cl)cc2)C2CS(=O)(=O)CC21 (configuration not stated) | -8
Sc1ccc2c(c1)OCCCO2 | 8
CCOCCn1c(=NC(=O)c2ccc(S(C)(=O)=O)cc2)sc2c(OC)ccc(OC)c21 | -7
COc1ccc(S(=O)(=O)NC(=O)C2(C)CCN2C(=O)C2(c3ccc(Cl)cc3)CC2)cc1 (configuration not stated) | -3
O=C(C1CCC1)N1CCCC(N2CCN(c3ccccc3F)CC2)C1 (configuration not stated) | -8
FC(F)Oc1ccc(Br)cc1C=C1CCC=C1N1CCOCC1 | -8
O=C(C[n+]1ccc(NC(=O)c2ccccc2)c2ccccc21)c1ccccc1 | 64*
O=C(CCc1ncc(-c2ccc(F)cc2)o1)N1CCN(c2ccccc2)CC1 | -2
O=C(c1ccc(N2CC(O)C2)nc1)N1CCCN(c2ncccn2)CC1 | 80*
CC(CC#N)N(C)C(=O)Nc1cccc2cccnc12 (configuration not stated) | -2
Cc1c(C(=O)NCc2cc(-c3ccccc3)n[nH]2)cnn1-c1ccccn1 | -13
